Several values for one entry are separate records, joined by “and”; a condition that tells them apart may be missing. Equal values may be shown once. The campaign covered roughly 330,000 compounds. About 1,800 (0.55%) were called active. What follows is part of a selection rich in actives, with near analogues and random picks from the rest. Values without a mark were called inactive. Cut-off read from the data, not from the text of the source: active = growth inhibition above about 68%; inactive = the rest.

This assay is described as follows: growth inhibition of ugtP-null S. aureus, primary screen, RN4220 ugtP deletion, OD600 (AID 1259309).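 Note: plate controls were untreated wells for no effect and antibiotic for full effect.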 The following applies: 16 h, hits give high values.
On to `O=C(ON=Cc1ccc(N2CCCCC2)c([N+](=O)[O-])c1)c1c(F)cccc1F`, for which the growth inhibition is -5.14%.

As to `CC(=NNC(=O)CSc1nc2ccccc2o1)c1cccc(O)c1`, the growth inhibition is 1.7%.

For the compound `C#CCNC(=O)C1=CC(c2csc3ccccc23)CC(OCCCCO)O1` (stereo not drawn), the growth inhibition was -11.2%.

As for `O=C(Nc1ncc([N+](=O)[O-])s1)C1COc2ccccc2O1` (stereo not drawn), the growth inhibition is 90.5% (active).

For the compound `CC(=NNC(=O)c1ccncc1)c1ccc(NC(=O)c2ccc(Cl)cc2Cl)cc1`, the growth inhibition is -4.36%.

As for `CCOC(=O)NN=Cc1ccc(C)o1`, the growth inhibition is 3.13%.

As for `Cc1nonc1NC(=O)CSc1nc2ccccc2cc1C#N`, the growth inhibition is -7.53%.

As to `O=C(/C=C/c1ccco1)NC(=S)Nc1ccccc1Br`, the growth inhibition is 90.7% (active).

On to `CC1=NOC(=O)C1=Cc1ccc(-c2ccc(Cl)c(C(=O)O)c2)o1`, for which the growth inhibition was 2.05%.

In the case of `S=c1[nH]nc(-c2cccc(Cl)c2)n1N=Cc1ccc(-c2ccccc2Br)o1`, the growth inhibition was 27.2%.

Consider `COc1ccc(C=NNC(=O)COc2ccc(C(C)(C)C)cc2)cc1Cn1nc(C)cc1C`, for which the growth inhibition was 0.349%.

`COc1cc(C(c2c(O)c3ccccc3oc2=O)c2c(C)n(C)n(-c3ccccc3)c2=O)ccc1O` (stereo not drawn): the growth inhibition is 82.9% (active).

With `O=c1c2ccccc2nc(/C=C/c2ccc(F)cc2)n1-c1ccccc1O`, the growth inhibition was 97.9% (active).

In the case of `CC(Oc1ccc2ccccc2c1)C(=O)NNC(=S)NC(=O)c1ccco1` (stereo not drawn), the growth inhibition was 91.7% (active).

For `CCC(=O)Nc1cccc(C2=NOC3(C2)CC(C(N)=O)N(C(=O)COc2ccc(Cl)cc2)C3)c1` (stereo not drawn), the growth inhibition was 3.89%.

Turning to `CC(=NNC(=O)CNC(=O)C1COc2ccccc2O1)c1ccc([N+](=O)[O-])cc1` (stereo not drawn), the growth inhibition was 0.446%.

On to `Cn1cccc1CC(=O)NN=Cc1ccco1`, for which the growth inhibition is -0.545%.

For the compound `CC(C)CC(=O)NC(=S)Nc1cc(C(=O)O)ccc1Cl`, the growth inhibition is 9.77%.

For the compound `COc1ccc(N(CC(=O)NN=Cc2ccco2)S(=O)(=O)c2ccccc2)cc1Cl`, the growth inhibition is 2.1%.

For the compound `C/C(C=NNC(=O)CSc1nc2ccccc2n1C)=C\c1ccco1`, the growth inhibition is 3.58%.

Turning to `Cc1ccc(C=NNC(=O)c2ccc(C(=O)NN=Cc3ccc(C)s3)o2)s1`, the growth inhibition is -0.554%.

For the compound `Nc1nonc1-n1nnc(C(=O)NN=Cc2ccc(Cl)cc2Cl)c1CN1CCCCC1`, the growth inhibition is 6.34%.

For the compound `Cc1cccc(OCC(=O)NC2CC(C)(C)NC(C)(C)C2)c1`, the growth inhibition was -2.79%.

In the case of `COc1ccc(CC2CN3C(=NCC3C)N2CCNC(=O)CCC2CCCCC2)cc1` (stereo not drawn), the growth inhibition was -6.07% and 2.3%.

`CCc1ccc2c(c1)C(=O)C[C@]1(CCCC(C)C1)O2` (stereo partly drawn): the growth inhibition is 5.31%.

For the compound `CC[C@@]12C(=O)N(c3cccc(F)c3)C(=O)N1C(c1ccc(Br)cc1)C1C(=O)N(C(C)(C)C)C(=O)C12` (stereo partly drawn), the growth inhibition is -3.27%.

Turning to `COc1ccc(C=NNC(=O)CCc2n[nH]c(=O)[nH]c2=O)cc1OC`, the growth inhibition was -0.0548%.

As to `O=S(=O)(c1ccccc1)c1nc(-c2ccccc2)oc1NCCCN1CCOCC1`, the growth inhibition was 2.69%.

On to `Cc1nc2c(-c3ccccc3)c(C)[nH]n2c(=O)c1Cl`, for which the growth inhibition was 3.35%.

For `CC(=O)c1cnc(-c2ccccc2)s1`, the growth inhibition is -8.03%.

On to `N#C/C(=C/c1ccc(Cl)cc1)NC(=O)c1ccccc1`, for which the growth inhibition is -7.93%.

As to `O=C(NN=Cc1ccncc1)c1cccc(NC(=O)c2ccc(Cl)cc2)c1`, the growth inhibition was -6.73%.

With `CC(=NOCC(=O)OCC(=O)Nc1cc(S(C)(=O)=O)ccc1Cl)c1ccc2c(c1)OCO2`, the growth inhibition was 4.9%.

In the case of `S=C(Nc1ccccc1)Nc1ccc2ccccc2c1`, the growth inhibition is -7.81%.

With `NC(=O)CC1NC(=O)C(CCC(=O)O)NC(=O)c2cc([N+](=O)[O-])cc(I)c2NCCCC(C(N)=O)NC1=O` (stereo not drawn), the growth inhibition is 5.02%.

Regarding `COc1ccc(-c2cc3ncccc3cn2)cc1`, the growth inhibition is 7.34%.

As for `Cc1ccc(NC(=S)NN=C2CC(C)(C)Oc3ccc(O)cc32)cc1`, the growth inhibition is -1.6%.

In the case of `COc1ccc(C(=O)Nc2ccccc2C(=O)NN=Cc2ccccc2OC)cc1`, the growth inhibition was 10.4%.

With `O=C(CNc1ccc2ccccc2c1)NN=Cc1ccc(C(=O)O)cc1`, the growth inhibition was 1.63%.

In the case of `O=[N+]([O-])c1cccc(C=NNc2nc(NCc3ccccc3)nc(N3CCOCC3)n2)c1O`, the growth inhibition is 1.29%.

Take `Cc1ccc(S(=O)(=O)N(Cc2cccc([N+](=O)[O-])c2)C(=O)N2CCN(C)CC2)cc1`: the growth inhibition was 2.43%.

As for `CC[C@@]12C(=O)N(c3ccccc3)C(=O)N1C(c1cccc(C)c1)C1C(=O)N(Cc3ccccc3)C(=O)C12` (stereo partly drawn), the growth inhibition was 3.88%.

For `COc1cccc(-c2nnc(NC(=O)c3ccc(S(=O)(=O)N(CC(C)C)CC(C)C)cc3)o2)c1`, the growth inhibition was 100% (active).

For the compound `Cc1cc(Nc2ccc(Br)cc2)nc2ccccc12`, the growth inhibition was 84.1% (active).

Consider `O=S(=O)([N-]c1nc2ccccc2nc1-[n+]1ccc(Cc2ccccc2)cc1)c1ccc(Br)s1`, for which the growth inhibition is 95.2% (active).

Turning to `CCCn1c(=O)c(-c2ccccc2)c(O)c2ccccc21`, the growth inhibition was 10.2%.

With `CCCCCn1c(=O)c(C(=O)NCc2ccccc2)c(O)c2ccccc21`, the growth inhibition was 44.1%.

`CC(C)C(NC(=O)c1ccc(Cl)cc1)C(=O)O` (stereo not drawn): the growth inhibition was 0.934%.

With `CC(=NNC(=O)c1nnn(-c2nonc2N)c1-c1cccs1)c1ccc(O)cc1`, the growth inhibition was -2.71%.

Consider `CCOC1OC(C(N)=O)=CC(c2csc3ccccc23)C1CCCO` (stereo not drawn), for which the growth inhibition is -0.922%.

In the case of `O=C(COC(=O)C=Cc1ccccc1)Nc1cc(C(F)(F)F)ccc1N1CCOCC1`, the growth inhibition was -9.22%.

In the case of `OCc1ccc(OCCCOc2cccc3cccnc23)cc1`, the growth inhibition was -3.52%.

Take `O=C1C(=O)N(CC2COc3ccccc3O2)c2ccccc21` (stereo not drawn): the growth inhibition is -2.06%.

On to `O=C(NN=Cc1ccsc1)c1cc(-c2cccs2)nc2ccccc12`, for which the growth inhibition was -4.48%.

Regarding `O=C(CN1CCN(Cc2ccccc2)CC1)NN=Cc1ccc(Br)s1`, the growth inhibition is -1.87%.

Turning to `CC(CC(=O)N1CCN(C=O)CC1)=NNC(=O)c1ccc(Cl)cc1`, the growth inhibition is 3.18%.

As for `CC[C@@H](C)[C@@H]1CN([C@@H](C)CN2CCC[C@H]2CN2C(N)=NC[C@H]2C(C)C)C(=N)N1CCc1ccc(Cl)c(Cl)c1`, the growth inhibition is 100% (active).

With `COc1cccc(C=NNc2cc(-n3nc(C)cc3-c3ccccc3)ncn2)c1O`, the growth inhibition was 101% (active).

On to `COC(=O)c1ccc(-c2c(-c3ccccc3)ncc3cc(OC)c(OC)cc23)cc1`, for which the growth inhibition is 97.6% (active).

On to `CCOC(=O)c1c(NC(=O)C(C)Sc2c[nH]c3ccccc23)sc2c1CCC2` (stereo not drawn), for which the growth inhibition was 25.3%.

With `N#C/C(=C(/O)Cc1cccc2ccccc12)c1nc2ccccc2s1`, the growth inhibition is 88% (active).

For the compound `COc1ccccc1CN(C)C(=O)c1cc2ccccc2o1`, the growth inhibition was 9.31%.

Take `CC(C)(C=NO)/[N+]([O-])=C/c1ccco1`: the growth inhibition was 3.75%.

As to `O=C(Cc1ccccc1)NNC1CC(=O)N(c2ccc(Br)cc2)C1=O` (stereo not drawn), the growth inhibition was -0.3%.

For `CCCCCCCCCCCCn1ccc(=N)cc1`, the growth inhibition was 101% (active).

With `COc1ccc(NS(=O)(=O)c2ccc(NC(=S)NC(=O)CC(C)C)cc2)cc1`, the growth inhibition was 88% (active).

Take `Cc1ccc(SC(=NS(=O)(=O)c2ccc(Cl)cc2)c2ccccc2)cc1`: the growth inhibition was 60.7%.

Regarding `C/C(C=NNC(=O)c1nnn(-c2nonc2N)c1C(C)C)=C\c1ccccc1`, the growth inhibition is -3.08%.

For `COC(=O)Cc1ccc(OCC(=O)NC2CCCC2)cc1`, the growth inhibition was 5.86%.

For `COc1ccc(-c2csc3ncnc(N4CCN(S(=O)(=O)c5ccccc5C#N)CC4)c23)cc1`, the growth inhibition is 95.8% (active).

Consider `O=c1c2ccccc2nc(/C=C/c2ccco2)n1-c1ccccc1O`, for which the growth inhibition is 92% (active).

Take `COc1ccc(C(CCN(Cc2ccc(OC)c(OC)c2)C(=O)CCl)c2ccccc2)cc1` (stereo not drawn): the growth inhibition was 98% (active).

As to `O=C(NN=Cc1ccc(-c2ccc(Cl)c(Cl)c2)o1)C(=O)N1CCCC1`, the growth inhibition was -5.08%.

Regarding `CCCCCn1c(=O)c(C(=O)NCc2ccccn2)c(O)c2ccccc21`, the growth inhibition is 10.1%.

For the compound `Cc1ccc(CON=CCc2snc(Sc3ncc(C(F)(F)F)cc3Cl)c2C#N)cc1`, the growth inhibition was 28%.

As to `CCCCC1CC1C(NC(=O)c1cccs1)c1ccc(C(F)(F)F)cc1` (stereo not drawn), the growth inhibition is 3.18%.

With `COc1cc(CCCN2C(=O)C(=O)NCC2CC2CCCCC2)cc(OC)c1OC` (stereo not drawn), the growth inhibition is 2.58%.

`Cn1cncc1C#Cc1c(-c2ccsc2)sc2ccccc12`: the growth inhibition is 89% (active).

`COc1ccc(C(=O)NN=Cc2ccc(OC)c(CN3CCCc4ccccc43)c2)cc1`: the growth inhibition was -10.3%.

As to `COC(=O)C1=C(c2ccc3ccccc3c2)CC2CCC1N2C(=O)NCc1ccc(F)cc1` (stereo not drawn), the growth inhibition was 12%.

As for `CCOC(=O)C1(CCOc2ccccc2)CCN(Cc2cc(OC)c(O)cc2Cl)CC1`, the growth inhibition is 4.94%.

Regarding `COc1ccc2sc(-c3ccc(S(C)(=O)=O)cc3)c(C#Cc3cncn3C)c2c1`, the growth inhibition was -24.1%.

Regarding `CCCc1ccc(OCC(=O)NNC(=S)NC(=O)c2ccco2)cc1`, the growth inhibition is 96% (active).

Take `COC(=O)NN=Cc1cc(Br)ccc1OCc1ccccc1`: the growth inhibition was 20.2%.

Take `Cc1ccccc1NC(=S)NNC(=O)c1cccc(Br)c1`: the growth inhibition was 23.5%.

Take `Cc1cc(C(=O)NNC(=S)Nc2ccccc2C)cs1`: the growth inhibition is -0.4%.

Turning to `COc1ccccc1NC(=O)CC(C)=NNC(=O)c1ccccn1`, the growth inhibition is 3.4%.

In the case of `O=C(NC(=S)NC1CCCCC1)c1ccc(Cl)cc1`, the growth inhibition is 82.7%.

Take `CC(=NNC(=O)c1c(C)nc2ccccn12)c1ccccc1F`: the growth inhibition was 6.04%.

As for `C(=Nn1c2ccccc2c2ccccc21)c1ccccc1`, the growth inhibition is 11.7%.

As to `O=C(CN1CCCCCC1)Nc1ccc(Br)cc1Br`, the growth inhibition was 4.57%.

As for `COc1ccccc1NC(=O)c1ccc2nc(N3C(=O)CCC3=O)sc2c1`, the growth inhibition was -9.64%.

As to `Cc1csc(Nc2ccc(Cl)cc2)[n+]1-c1ccc(Cl)cc1`, the growth inhibition is 94.3% (active).

On to `COC(=O)C1C[C@@]2(O)C(O)C(O)C(O)CC2N1Cc1cc(F)ccc1F` (stereo partly drawn), for which the growth inhibition is -1.93%.

Turning to `CC1CCCC(C)N1N=Cc1ccc([N+](=O)[O-])cc1` (stereo not drawn), the growth inhibition was 18%.

On to `CCN(CC)c1ccc(C=NNC(=O)c2c[nH]c3ccccc23)cc1`, for which the growth inhibition is -5.72%.

Turning to `Cn1c(SCC(=O)NN=Cc2ccc([N+](=O)[O-])s2)nnc1-c1ccccc1`, the growth inhibition was 100% (active).

Consider `Cc1cc(C)nc(N=C(N)Nc2ccc(SC(F)F)cc2)n1`, for which the growth inhibition is 20%.

Values taken from PubChem BioAssay AID1259309 (ICCB-Longwood Screening Facility, Harvard Medical School, 2017).
